Test results from PubChem BioAssay.
The source made the active and inactive calls.

Key:
[1] = adipocyte viability effects, profiling panel, cell-based, 3T3-L1 adipocytes, calcein-AM fluorescence, 48 h, basal (AID 1163); conditions: 3T3-L1 adipocytes viability, higher = more signal
[2] = HepG2 cell viability effects, profiling panel, calcein-AM fluorescence, 48 h, basal (AID 1164); conditions: higher = more signal
[3] = MM1S cell viability effects, profiling panel, calcein-AM fluorescence, 48 h, basal (AID 1165); conditions: higher = more signal;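 note: viability of MM1S multiple myeloma cells under basal unstimulated conditions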
[4] = basal RPMI8226 viability, no added stimulus, profiling panel, cell-based, calcein-AM fluorescence, 48 h, PK04 Diversity Set (AID 1166); conditions: RPMI8226 myeloma viability, higher = more signal;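 note: cells grown under basal conditions without added stimulus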
[5] = basal HepG2 mitochondrial membrane potential changes, profiling panel, cell-based, JC-1 fluorescence, 24 h, 100 nL compound (AID 1167); conditions: higher = more signal
[6] = basal 3T3-L1 adipocyte mitochondrial potential changes, profiling panel, cell-based, JC-1 fluorescence, 3T3-L1 adipocytes, 24 h, 100 nL compound (AID 1168); conditions: JC-1 mitochondrial fluorescence, higher = more signal, called active from +8 up or from −8 down
[7] = basal RPMI8226 mitochondrial membrane potential changes, profiling panel, cell-based, JC-1 fluorescence, 24 h, 100 nL compound (AID 1169); conditions: RPMI8226 myeloma, JC-1 mitochondrial potential fluorescence, higher = more signal
[8] = basal MM1S mitochondrial membrane potential changes, profiling panel, cell-based, JC-1 fluorescence, 24 h, 100 nL compound (AID 1170); conditions: higher = more signal
[9] = A549 lung cancer cell viability effects, profiling panel, resazurin fluorescence, 24 h, PK04 Diversity Set (AID 1171); conditions: higher = more signal, called active from +8 up or from −8 down
[10] = HepG2 liver cancer cell viability effects, profiling panel, resazurin fluorescence, 24 h, PK04 Diversity Set (AID 1172); conditions: higher = more signal
[11] = basal S. cerevisiae growth modulation, no modifier, primary screen, OD600, strain BY4716, 24 h, basal condition (AID 1173); conditions: OD600, 24 h, higher = more signal, called active from +8 up or from −8 down
[12] = MM1S myeloma cell viability, profiling panel, resazurin fluorescence, basal, 24 h, PK04 Diversity Set (AID 1174); conditions: higher = more signal, called active from +8 up or from −8 down;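 note: MM1S multiple myeloma cell line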
[13] = target: Dihydroorotate dehydrogenase (quinone), mitochondrial (Plasmodium falciparum (isolate 3D7)) (UniProt Q08210); assay: PfDHODH enzyme inhibitors, primary screen, biochemical, C-terminal His tag, absorbance 600 nm (AID 1175); conditions: DCIP absorbance 600 nm, higher = more signal, called active from +8 up or from −8 down;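 note: recombinant parasite enzyme with a five histidine tag at its C terminus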
Chain of Dihydroorotate dehydrogenase (quinone), mitochondrial (Plasmodium falciparum (isolate 3D7)) (Q08210 whole entry, looked up): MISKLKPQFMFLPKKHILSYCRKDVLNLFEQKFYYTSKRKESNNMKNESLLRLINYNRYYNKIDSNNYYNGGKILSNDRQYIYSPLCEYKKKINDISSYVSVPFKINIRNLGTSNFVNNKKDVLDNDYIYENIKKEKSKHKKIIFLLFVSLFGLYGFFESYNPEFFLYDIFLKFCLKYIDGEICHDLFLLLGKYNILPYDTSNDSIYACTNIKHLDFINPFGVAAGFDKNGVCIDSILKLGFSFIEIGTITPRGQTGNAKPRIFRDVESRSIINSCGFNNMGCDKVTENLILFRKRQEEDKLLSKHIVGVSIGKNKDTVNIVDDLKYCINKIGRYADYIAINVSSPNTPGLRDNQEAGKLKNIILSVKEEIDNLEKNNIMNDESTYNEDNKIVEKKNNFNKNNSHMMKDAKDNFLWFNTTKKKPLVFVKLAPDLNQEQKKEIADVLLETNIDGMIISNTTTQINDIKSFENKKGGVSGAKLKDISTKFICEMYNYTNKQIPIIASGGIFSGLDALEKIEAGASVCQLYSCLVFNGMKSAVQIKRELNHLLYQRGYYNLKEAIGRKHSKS

[14] = S. cerevisiae RM11-1a growth modifiers, primary screen, strain RM11-1a, OD600, basal, 24 h (AID 1177); conditions: OD600, 24 h, higher = more signal, called active from +8 up or from −8 down;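 note: cultures grown under basal conditions with no added stressor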
[15] = E. coli acrAB mutant growth effects, primary screen, E. coli filamentation inducers, strain DRC39, OD650, 24 h (AID 1178); conditions: higher = more signal, called active from +8 up or from −8 down;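 note: growth measured as culture turbidity by optical density at 650 nm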
[16] = E. coli acrAB mutant growth effects, primary screen, E. coli filamentation inducers, strain DRC39, OD650, 48 h (AID 1179);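 note: screen aims at cell division blockers that make cells filament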; conditions: E. coli DRC39 delta-acrAB growth, higher = more signal, called active from +8 up or from −8 down
[17] = RPMI8226 myeloma cell viability, profiling panel, resazurin fluorescence, basal, 24 h, PK04 Diversity Set (AID 1180); conditions: higher = more signal;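 note: RPMI8826 multiple myeloma cell line at 5000 cells per well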
[18] = target: E3 ubiquitin-protein ligase XIAP (Homo sapiens) (UniProt P98170); assay: XIAP binders, primary screen, biophysical, small-molecule microarray, fluorescence 635 nm (AID 1181); conditions: small-molecule microarray binding, higher = more signal;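 note: score merges 667 nm emission and signal to noise over triplicate slides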
Chain of E3 ubiquitin-protein ligase XIAP (Homo sapiens) (P98170 whole entry, looked up): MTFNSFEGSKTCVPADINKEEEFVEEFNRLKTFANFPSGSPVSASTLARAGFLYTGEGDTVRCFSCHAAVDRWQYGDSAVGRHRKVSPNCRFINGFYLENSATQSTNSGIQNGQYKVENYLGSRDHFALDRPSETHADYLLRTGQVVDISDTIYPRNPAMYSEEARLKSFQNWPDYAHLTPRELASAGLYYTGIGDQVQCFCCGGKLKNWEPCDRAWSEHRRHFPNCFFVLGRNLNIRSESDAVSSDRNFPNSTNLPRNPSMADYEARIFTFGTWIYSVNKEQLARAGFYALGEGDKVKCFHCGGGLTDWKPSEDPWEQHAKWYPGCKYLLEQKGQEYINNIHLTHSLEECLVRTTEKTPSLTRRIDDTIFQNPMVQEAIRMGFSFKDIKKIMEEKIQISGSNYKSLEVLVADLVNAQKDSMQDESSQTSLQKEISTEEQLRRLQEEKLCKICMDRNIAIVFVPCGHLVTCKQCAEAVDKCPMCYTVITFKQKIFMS

[19] = tested on: XIP peptide (Xip251-270) binding; assay: small-molecule binders of XIP peptide, primary screen, biochemical, small-molecule microarray, fluorescence 635/667 nm, 0.1 µg/mL protein (AID 1182); conditions: fluorescent protein binding, 635 nm, higher = more signal, called active from +8 up or from −8 down
[20] = tested on: XIP peptide (Xip251-270); assay: small-molecule binders of XIP peptide, primary screen, biochemical, small-molecule microarray, fluorescence 635/667 nm, 0.5 µg/mL protein (AID 1183); conditions: small-molecule microarray binding, fluorescence 635 nm; higher = more signal

Row | Compound | z-score [1] | z-score [2] | z-score [3] | z-score [4] | z-score [5] | z-score [6] | z-score [7] | z-score [8] | z-score [9] | z-score [10] | z-score [11] | z-score [12] | composite z-score [13] | z-score [14] | z-score [15] | z-score [16] | z-score [17] | composite z-score [18] | composite z-score [19] | composite z-score [20]
1 | CC(C)[C@@H](C(=O)O)n1cc(-c2ccccn2)nn1 | 1.05 | 0.106 | -0.0169 | 0.516 | 0.422 | 0.592 (inactive) | -0.276 | 0.414 | 0.756 (inactive) | 0.735 | -1.37 (inactive) | 1.11 (inactive) | -0.206 (inactive) | -0.52 (inactive) | 1.87 (inactive) | 1.17 (inactive) | 0.386 | -0.0597 | 0.353 (inactive) | -0.548
2 | C=C(COC)C(=O)CC[C@H](OC(=O)c1ccccc1-c1ccccc1C(=O)O)c1ccccc1OCCO | 0.819 | -0.927 | -1.41 | 0.0361 | 0.618 | 0.819 (inactive) | -0.437 | 0.24 | 0.283 (inactive) | 0.365 | -1.26 (inactive) | 0.732 (inactive) | -1.46 (inactive) | -0.524 (inactive) | 1.54 (inactive) | 0.515 (inactive) | 0.439 | -0.111 | 1.43 (inactive) | 0.356
3 | CCCC[C@@H](O)C1=C(C)C[C@H]2C(=O)N(C)C(=O)[C@H]2[C@H]1CO | -0.552 | 0.257 | 0.0991 | -0.0268 | 1.2 | 1.01 (inactive) | -0.363 | 0.613 | 0.199 (inactive) | 0.648 | -3.48 (inactive) | 0.987 (inactive) | 0.312 (inactive) | -1.09 (inactive) | 2.71 (inactive) | 1.75 (inactive) | 1.03 | 0.0769 | 0.627 (inactive) | 0.586
4 | O=C(N1CCCCC1)[C@@]1(Cc2ccccc2)N=C(c2ccc(OCCCO)cc2)O[C@H]1c1ccccc1 | 1.33 | -2.47 | -3.48 | -3.78 | -1.61 | 0.804 (inactive) | -0.982 | -2.56 | 0.935 (inactive) | 0.569 | -0.635 (inactive) | -3.06 (inactive) | 0.31 (inactive) | 0.895 (inactive) | 1.97 (inactive) | 0.242 (inactive) | -5.21 | -0.0448 | 0.764 (inactive) | 0.66
5 | COc1ccc([Si](C)(C)[C@@H]2[C@@H](CC(=O)N3CCC[C@H]3CO)O[C@]3(C(=O)N(Cc4ccc(N5CCC5=O)cc4)c4ccccc43)[C@H]2C)cc1 | 0.592 | -3.27 | -2.7 | -4.39 | -1.56 | 1.28 (inactive) | -1.18 | -1.66 | -1.99 (inactive) | -1.43 | -1.17 (inactive) | -2.01 (inactive) | -2.42 (inactive) | 0.613 (inactive) | 1.34 (inactive) | 1.2 (inactive) | -5.16 | -0.117 | 1.15 (inactive) | 0.713
6 | C=CCNC(=O)[C@@H]1[C@H]2C(=O)O[C@H](c3ccccc3)[C@H](c3ccccc3)N2[C@H](c2ccc(O)cc2)[C@@]12C(=O)Nc1ccc(C#Cc3ccc(OC)cc3)cc12 | 1.12 | -2.27 | -2.63 | -4.22 | -2.39 | 2.94 (inactive) | -1.16 | -0.975 | -1.58 (inactive) | -0.322 | -0.267 (inactive) | -1.64 (inactive) | -1.35 (inactive) | -0.411 (inactive) | -0.071 (inactive) | 0.773 (inactive) | -3.89 | -0.0932 | 0.507 (inactive) | 0.543
7 | O=C1O[C@@H](c2ccccc2)[C@@H](c2ccccc2)N2[C@@H](c3ccc(OCCO)cc3)[C@]3(C(=O)Nc4ccc(C#CC5(O)CCCCCC5)cc43)[C@@H](C(=O)NC[C@H](O)c3ccccc3)[C@H]12 | 1.71 | 0.394 | -0.987 | 0.208 | -1.7 | 0.548 (inactive) | -0.535 | -0.197 | 0.883 (inactive) | 0.18 | 0.842 (inactive) | 0.786 (inactive) | 0.935 (inactive) | 2.1 (inactive) | 1.06 (inactive) | 1.12 (inactive) | 0.966 | -0.304 | 0.673 (inactive) | 0.819
8 | CC(=O)OC(C/C=C\B1OC(C)(C)C(C)(C)O1)c1ccccc1 (stereo not given) | 0.554 | 0.467 | 0.345 | 0.0422 | 2.03 | 2.31 (inactive) | -0.457 | 0.962 | 0.273 (inactive) | 0.518 | -2.1 (inactive) | 1.14 (inactive) | 0.339 (inactive) | -4.44 (inactive) | 1.5 (inactive) | 0.57 (inactive) | 0.157 | -0.0256 | -0.65 (inactive) | -0.842
9 | C#CCOc1ccc(C[C@H]2C(=O)O[C@H](Cc3ccccc3)[C@H](/C=C/C3CC3)N2CC#C)cc1 | 0.892 | -0.99 | -1.63 | -1.89 | 2.08 | 0.476 (inactive) | -0.599 | 0.0151 | 1.51 (inactive) | 1.71 | -0.783 (inactive) | 0.35 (inactive) | 0.656 (inactive) | 1.29 (inactive) | 2.66 (inactive) | 1.81 (inactive) | 0.915 | -0.144 | 0.294 (inactive) | -0.237
